This note sets out measurements from PubChem BioAssay AID1259421 (Broad Institute, 2018).

Where “and” joins values, the source holds several entries; their conditions need not be identical. Equal values may be shown once. Hit rate of the full screen: of about 6,400 compounds, about 610 (9.5%) were called active. No stated cut-off is given here; in the data, active means activity change below about -70%; inconclusive means no clear call, values can overlap the other calls; inactive means above that. Many of the other results were omitted from the sample, so actives are more common in it than they were.

This assay in a line: Toxoplasma gondii ME49Luc growth in HeLa cells, luciferase, no IFN-y, primary screen (AID 1259421). Particulars: T. gondii ME49Luc in HeLa, 72 h, stronger effect = lower value, concentration not given here.
Consider `N#C/C(=C/c1ccc(O)c(O)c1)C(=O)Nc1ccccc1`, for which the activity change, negative = inhibition is 11.3% (inactive). The result for `CC(C)(C)N1CCC(c2ccccc2)(c2ccccc2)CC1` reads 14.2% (inactive); that for `OCC1OC(n2cnc3c(NC4CCCC4)ncnc32)C(O)C1O` (centres undefined), 1.64% (inactive). The result for `c1ccc(CNc2ncnc3ccccc23)cc1` reads -3.07% (inactive); that for `CCCC(CCC)C(=O)Nc1ccn([C@@H]2O[C@H](CO)[C@@H](O)C2(F)F)c(=O)n1`, -1.71% (inactive). The result for `CN1CCN(C2CCN(C(=O)Nc3cc(Oc4ccc(NC(=O)C5(C(=O)Nc6ccc(F)cc6)CC5)c(F)c4)ccn3)CC2)CC1` reads -66.6% (inactive). `CC1(C)O[C@@H]2CC3C4CCC5=CC(=O)CCC5(C)C4(F)C(O)CC3(C)[C@]2(C(=O)CCl)O1` (some centres undefined): the activity change, negative = inhibition is -3.24% (inactive) and 2.55% (inactive).

For the compound `CCCCCCCCCCCCCCCC(=O)OC[C@H](NC(=O)C(Cl)Cl)[C@H](O)c1ccc([N+](=O)[O-])cc1`, the activity change, negative = inhibition is 7.24% (inactive) and 16.1% (inactive).

Turning to `Oc1ccc(-c2nc(-c3ccc(F)cc3)c(-c3ccncc3)[nH]2)cc1`, the activity change, negative = inhibition was -91.7% (active) and -92.7% (active).

On to `CN(C)Cc1cccc(N=C(c2ccccc2)c2c(O)[nH]c3cc(C(=O)N(C)C)ccc23)c1`, for which the activity change, negative = inhibition is -81.4% (active). For `Nc1ncnc2c1ncn2C1O[C@H](COP(=O)(O)O)[C@@H](O)[C@H]1O` (some centres undefined), the activity change, negative = inhibition is 13.1% (inactive). The result for `COc1ccc(Cl)cc1NC(=O)Nc1cc(C)nc2ccccc12` reads -81.5% (active) and -81.1% (active); that for `Cc1ccc(-n2[nH]c(C)c(N=Nc3cccc(-c4cccc(C(=O)O)c4)c3O)c2=O)cc1C`, -77.8% (active). As to `C[C@@H](NCCCc1cccc(C(F)(F)F)c1)c1cccc2ccccc12`, the activity change, negative = inhibition was 58.2% (inactive). The result for `COc1cc2c(cc1OC)C(c1ccc(N)cc1)=NNC(=O)C2` reads -18.7% (inactive) and 7.52% (inactive); that for `COC1C(O)[C@@H](O)C(O)C(O)[C@H]1O` (some centres undefined), 4.8% (inactive); that for `O=C1NC(=O)c2cc(Nc3ccccc3)c(Nc3ccccc3)cc21`, 7.82% (inactive). The result for `Cc1nc2ccccc2n1Cc1ccc(Cl)cc1` reads -8.55% (inactive).

With `CC[C@H](C)[C@@H]([C@@H](CC(=O)N1CCC[C@H]1[C@H](OC)[C@@H](C)C(=O)N[C@@H](Cc1ccccc1)c1nccs1)OC)N(C)C(=O)[C@@H](NC(=O)[C@H](C(C)C)N(C)C)C(C)C`, the activity change, negative = inhibition was -85.6% (active).

Regarding `C[C@]12CCc3occc3C1CC[C@@]13C[C@@H](CCC12)[C@@](O)(CO)C3` (some centres undefined), the activity change, negative = inhibition is -13.6% (inactive).

As for `Brc1cccc(Nc2ncnc3cc4nc[nH]c4cc23)c1`, the activity change, negative = inhibition was 3.71% (inactive). Take `CC[C@H](CO)Nc1nc(NCc2ccc(-c3ccccn3)cc2)c2ncn(C(C)C)c2n1`: the activity change, negative = inhibition is -75.6% (active). The result for `COc1ccc(Cl)cc1C(=O)NCCc1ccc(C(=O)O)cc1` reads 10.3% (inactive); that for `CNC(=O)C1OC(n2cnc3c(NCc4cccc(I)c4)ncnc32)C(O)C1O` (centres undefined), 5.36% (inactive); that for `COc1ccnc(CS(=O)c2nc3ccc(OC(F)F)cc3[nH]2)c1OC` (centres undefined), 26.3% (inactive) and 7.86% (inactive). The result for `N#CCC(=O)NN` reads 10.7% (inactive). The result for `CCCCCCCCCCCCCCCCCCCCCCCCC(=O)O` reads 11.5% (inactive); that for `Cn1cccc1/C=C1\C(=O)NC(=O)c2ccccc21`, -4.19% (inactive); that for `CCOC(=O)c1cc(C#N)c(N2CCC(C(=O)NS(=O)(=O)Cc3ccccc3)CC2)nc1C`, 13.4% (inactive). Consider `CO[C@@H]1[C@@H](O[C@@H]2O[C@H](C)[C@@H](O[C@H]3C[C@@](C)(OC(=O)CC(C)C)[C@@H](O)[C@H](C)O3)[C@H](N(C)C)[C@H]2O)[C@@H](CC=O)C[C@@H](C)[C@@H](O)/C=C/C=C/C[C@@H](C)OC(=O)C[C@H]1OC(C)=O`, for which the activity change, negative = inhibition was -10.6% (inactive).

As to `CCOC(=O)c1cnc2oc3ccc(O)cc3c2c1-c1ccccc1`, the activity change, negative = inhibition is 6.27% (inactive).

For the compound `Clc1ccc(COC(Cn2ccnc2)c2ccc(Cl)cc2Cl)c(Cl)c1` (centres undefined), the activity change, negative = inhibition was -91.6% (active). The result for `Cn1ncc(Cl)c1-c1cc(C(=O)N[C@H](CN)Cc2ccc(F)c(F)c2)oc1Cl` reads -80% (active); that for `CC[C@@]1(O)C(=O)OCc2c1cc1n(c2=O)Cc2cc3c([N+](=O)[O-])cccc3nc2-1`, -85.8% (active); that for `O=c1[nH]cc(F)c(=O)[nH]1`, -79.7% (active) and -73.9% (active).

As for `C=CCN1CCCC1CNC(=O)c1cc2[nH]nnc2cc1OC` (centres undefined), the activity change, negative = inhibition is 3.75% (inactive).

In the case of `C=CCN1CC(C(=O)N(CCCN(C)C)C(=O)NCC)CC2c3cccc4[nH]cc(c34)CC21` (centres undefined), the activity change, negative = inhibition is 5.12% (inactive). Consider `CC(C)c1cc(C(=O)N2Cc3ccc(CN4CCN(C)CC4)cc3C2)c(O)cc1O`, for which the activity change, negative = inhibition is -63.5% (inactive). The result for `CCS(=O)(=O)Nc1ccc2[nH]c(O)c(C(=Nc3ccc(CN4CCCCC4)cc3)c3ccccc3)c2c1` reads -88% (active); that for `COC(=O)[C@H]1[C@H]2C[C@@H]3c4[nH]c5ccccc5c4CCN3C[C@H]2C[C@@H](OC(=O)c2cc(OC)c(OC)c(OC)c2)[C@@H]1OC`, -2.54% (inactive). The result for `O[C@H](CNC[C@@H](O)[C@H]1CCc2cc(F)ccc2O1)[C@@H]1CCc2cc(F)ccc2O1` reads 9.73% (inactive); that for `CC1(C)CC(=O)C(C2C3=C(CC(C)(C)CC3=O)Oc3ccccc32)C(=O)C1` (centres undefined), 4.42% (inactive) and -1.95% (inactive).

Consider `CC(=O)O[C@@H]1CC2C(C)(C)C(=O)C3OC3[C@]2(C)C2CC[C@@]3(C)[C@H](c4ccoc4)OC(=O)C4OC43[C@@]21C` (some centres undefined), for which the activity change, negative = inhibition is 26.1% (inactive). Turning to `C#Cc1cccc(Nc2ncnc3cc(OCCOC)c(OCCO)cc23)c1`, the activity change, negative = inhibition was -30.3% (inactive).
